Rows were chosen to be rich in hits. Some 3.3% of all compounds tested hit in one or more screens of this group.
VACV Venus inh: vaccinia inhibition (Venus reporter). Vaccinia virus Venus reporter expression, fluorescence. Potency, µM (doses to about 36.5 µM), actives largely listed as inhibitors. hit rate 0.46% among 330,000. AID 720580; calls by dose curve; tested in A549 cells; further: nearly all actives have a fitted effect of over 30% in size
HCV inhibitor: blocks hepatitis C virus | Huh7.5.1 HCVcc-Cre infection, luciferase reporter, 44 h | Potency, µM (highest dose often 41.8 µM), most hits filed as inhibitors | hit rate 3.4% among 340,000 | AID 651820; active means well fitted inhibition curve with a large enough effect; inconclusive means small, poorly fitted or top-dose-only effect, or another doubt; inactive means no such curve, though single readings can be large or run the other way
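Infectious HCVcc-Cre (~0.5 moi) was added to cells just after compound, with cells seeded 4 h earlier at 1,000 per well. Luciferase activity after 44 h culture reported infection; substrate was incubated 15 min at room temperature before reading.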
Vaccinia mCherry: vaccinia inhibition (mCherry reporter) | hit rate 0.63% among 310,000 | AID 720579 | Vaccinia virus mCherry reporter infection, fluorescence | Potency, µM (titrated, usually from 36.5 µM), most hits filed as inhibitors; calls by dose curve; tested in A549 cells; further: nearly all actives have a fitted effect of over 35% in size
Each line names hits and unclear results; the compound was inactive in the other large screens; ! = a repeat was not active.

O=C(/C=C/NNC(=O)c1ccc(Cl)cc1)c1ccccc1	HCV inhibitor 8.9µM
CCN(CC)C(=O)[C@H]1C[C@H](CC(=O)NCC23CC4CC(CC(C4)C2)C3)C(=O)N2CCc3c([nH]c4ccc(Cl)cc34)[C@]12C	VACV Venus inh 10µM, HCV inhibitor inconclusive, Vaccinia mCherry inconclusive
CC(C)=CCOc1ccc([C@@H]2COc3c(ccc4c3C=CC(C)(C)O4)C2)c(O)c1	HCV inhibitor 4.5µM
C=C[C@@H]1c2c(F)cccc2N(S(=O)(=O)c2ccc(C)cc2)[C@H](c2ccc(C(=O)OC)cc2)C1(C#N)C#N	none
O=C(CCCn1c2ccccc2c(=O)c2ccccc21)Nc1cccc(Cl)c1	none (no result: HCV inhibitor)
CC(C)c1ccc(-c2noc(SCC(=O)N3CCCCC3C)n2)cc1 (stereo not drawn)	none (no result: HCV inhibitor)
Cc1ccc(C(=O)CSc2nnc(COc3cccc4cccnc34)o2)cc1	none
Cc1cc(C(=O)NC2CCCc3c2cnn3-c2ccc(C)c(C)c2)nc(C)n1 (stereo not drawn)	none
CCOC(=O)c1ccc2c(c1)N(C)C(=O)c1ccccc1S2	none (no result: VACV Venus inh, Vaccinia mCherry)
CN(C)c1ccc(/C=C2\N=C(c3ccc(Cl)c([N+](=O)[O-])c3)NC2=O)cc1	none
O=C(Nc1ccc2oc(=O)ccc2c1)c1cc([N+](=O)[O-])ccc1N1CCOCC1	none
CCCn1c(CNc2ccc(Br)cc2)nc2ccccc21	VACV Venus inh inconclusive, HCV inhibitor inconclusive, Vaccinia mCherry 11.2µM
CC(=O)Nc1cccc(C(=O)/C=C/c2ccc(Br)cc2)c1	VACV Venus inh 11µM, HCV inhibitor inconclusive, Vaccinia mCherry 22µM
CC(C)c1ccc(OCC(=O)NC2CC(C)(C)NC(C)(C)C2)c(Br)c1	HCV inhibitor 11.2µM (no result: VACV Venus inh, Vaccinia mCherry)
C=C(C)COc1ccc(-c2ncncc2-c2ccccc2)c(O)c1	none
COc1ccc(S(=O)(=O)NCc2nc(N3CCCC3)c3cccc(C)c3n2)cc1OC	none (no result: HCV inhibitor)
COc1ccc(Br)cc1/C=C/C(=O)Nc1ccc2ccccc2c1	HCV inhibitor 10µM
COc1ccc(N(Cc2ccccc2)S(=O)(=O)c2cccc(C(=O)Nc3ccccn3)c2)cc1	HCV inhibitor inconclusive
COc1ccc(C(=O)c2oc3ccccc3c2NC(=O)COc2c(C)cc(C)cc2C)cc1	none (no result: HCV inhibitor)
Cc1cccc2c1-c1sc(C(=O)Nc3ccccc3C(N)=O)cc1CO2	none (no result: HCV inhibitor)
CCCc1nc(SCc2cccnc2)c2c(=O)n(C)c(=O)n(C)c2n1	HCV inhibitor 10µM
CCCn1cc(C(=O)OCC)c(=O)c2cc(F)c(F)cc21	none
COc1ccc2c(C)c(CCC(=O)NCCc3ccccc3)c(=O)oc2c1	none (no result: HCV inhibitor)
COc1ccc(OC)c(CNC(=O)C2CCC(=O)N2C(C)C)c1 (stereo not drawn)	none (no result: VACV Venus inh, Vaccinia mCherry)
CC(C)[C@H](NC(=O)OCc1ccccc1)C(=O)OCC(=O)N1CCN(c2ccccc2)CC1	none
CCOC(=O)c1cn(CC2CC2)c2cc(F)c(F)cc2c1=O	HCV inhibitor 14µM
O=C(Nc1ccc(Cn2cccn2)cc1)c1ccc(COc2ccccc2Br)cc1	VACV Venus inh inconclusive, HCV inhibitor 13µM, Vaccinia mCherry inconclusive
O=C(COC(=O)c1ccc(O)cc1O)NC1CCCCCC1	HCV inhibitor 13µM (no result: VACV Venus inh, Vaccinia mCherry)
Cc1ccc(S(=O)(=O)c2nc(Nc3ccccc3N3CCOCC3)sc2Cl)cc1	HCV inhibitor 10µM (no result: VACV Venus inh, Vaccinia mCherry)
N#Cc1sc2nc(C3CC3)cc(-c3ccccc3)c2c1N	HCV inhibitor inconclusive
Cc1ccsc1/C=C/C1=Cc2c(sc(NC(=O)CSc3n[nH]c(N)n3)c2C#N)C(C)(C)C1	VACV Venus inh inconclusive, HCV inhibitor 11.2µM, Vaccinia mCherry inconclusive
CCOc1cc2[nH]c(=S)n(CCCN(CC)CC)c(=O)c2cc1OCC	none (no result: VACV Venus inh, Vaccinia mCherry)
CC(C)(C)c1ccc(C(=O)Nc2ccc(Oc3cccnc3)nc2)cc1	VACV Venus inh inconclusive, HCV inhibitor 2.8µM
COc1ccc(-c2cc(=O)oc3c4c(ccc23)OCN(Cc2cccc(OC)c2)C4)cc1	none (no result: HCV inhibitor)
COc1cccc(-c2cc(C(F)(F)F)nc(NCc3ccc(F)cc3)n2)c1	none (no result: HCV inhibitor)
COc1cc(NC(=O)c2cc(-c3ccc(Cl)c(Cl)c3)on2)cc(OC)c1OC	none (no result: HCV inhibitor)
COc1ccc(CNc2ncnc3c2nc2n3CCCC2)cc1	none (no result: HCV inhibitor)
CCOC(=O)c1c(NC(=O)CN2CCOCC2)sc(C(=O)NC)c1C	none (no result: VACV Venus inh, Vaccinia mCherry)
Cc1cc2c(cc1C)N(C(=O)CCl)CCN2C(=O)CCl	HCV inhibitor 4µM
O=C(O)CCC(NC(=O)c1ccc(Cl)cc1)C(=O)O (stereo not drawn)	none
CC(C)(C)OC(=O)N(CCc1ccccc1)Cc1ccc(OCc2cccc(NC(=O)C3CCC3)c2)cc1	HCV inhibitor inconclusive
CCOC(=O)CCc1c(C)nc2c(c(C)nn2-c2ccccc2)c1C	none (no result: VACV Venus inh, Vaccinia mCherry)
O=C(Cn1cnc2c(NCc3ccccc3)ncnc21)NCc1nc2ccccc2[nH]1	none
O=[N+]([O-])c1cccc(/C=C/c2ccc3cccc(O)c3n2)c1	Vaccinia mCherry inconclusive
COc1ccc(NC(=O)Nc2nnc(-c3ccncc3)s2)cc1	none
COCCNC(=O)CSc1c2c(nc3cc(Cl)ccc13)CCCC2	none (no result: HCV inhibitor)
Cc1cc(=O)oc2c(C)c(OCC(=O)Nc3cccnc3)ccc12	none (no result: VACV Venus inh, Vaccinia mCherry)
COc1cccc(-c2cc(NC=O)c3ncc(-c4ccc(C(C)=O)cc4)n3c2)c1	VACV Venus inh inconclusive (no result: HCV inhibitor)
O=C(CNC(=O)c1ccccc1)OCC(=O)c1ccccc1	none (no result: HCV inhibitor)
CCOC(=O)CSc1nc2c(sc3ccccc32)c(=O)n1CCO	none (no result: HCV inhibitor)
CSc1ncc(C(=O)NCc2cccc(C)c2)c(-c2ccccc2)n1	none (no result: HCV inhibitor)
COc1ccc(CN(C(=O)Nc2cccc(Cl)c2)c2ccccn2)cc1OC	none (no result: HCV inhibitor)
CN(C)CCCN(C(=O)c1ccc(C(=O)c2ccccc2)cc1)c1nc2cc3c(cc2s1)OCO3	VACV Venus inh inconclusive, HCV inhibitor 14.1µM, Vaccinia mCherry inconclusive
C#CCN(C[C@@H]1[C@@H](OC(=O)NCC2CCCCC2)[C@@H](OC(=O)NCC2CCCCC2)Cn2c(=O)ccc(=O)n21)S(=O)(=O)c1ccc(C)cc1	VACV Venus inh 7.9µM, Vaccinia mCherry inconclusive (no result: HCV inhibitor)
Oc1ccc(/C=C/c2ccnc3ccccc23)cc1	HCV inhibitor 8.91µM, Vaccinia mCherry inconclusive
CCc1ccc(N2C=C(C(=O)OC)C(c3cccc4ccccc34)C(C#N)=C2N)cc1 (stereo not drawn)	Vaccinia mCherry 6.3µM (no result: HCV inhibitor)
O=C(NC1=NCCCCC1)c1cccc2ccccc12	none
COc1ccc(-c2cc(-c3c(O)c(OC)c4occc4c3OC)[nH]n2)cc1OC	VACV Venus inh inconclusive, HCV inhibitor 11µM
c1coc(-c2ccccc2CN2CCOc3ccc(CN4CCOCC4)cc3C2)c1	none (no result: HCV inhibitor)
CN(C)CCCN(C(=O)c1cc2cc([N+](=O)[O-])ccc2s1)c1nc2cc3c(cc2s1)OCCO3	VACV Venus inh 12.6µM, HCV inhibitor inconclusive, Vaccinia mCherry 14.1µM
O=C(COc1ccc([N+](=O)[O-])cc1)Nc1ccc(N2CCN(C(=O)c3ccco3)CC2)cc1	HCV inhibitor 11µM
CCC(Sc1nc2nccnc2c(=O)n1Cc1ccc(Cl)cc1)C(=O)NC1CCCCC1 (stereo not drawn)	none (no result: HCV inhibitor)
O=C(Nc1ccc(CN2CCOCC2)cc1)c1ccc(Cl)cc1	none (no result: VACV Venus inh, Vaccinia mCherry)
COc1ccc(Cl)cc1Nc1nc(-c2cccnc2)cs1	HCV inhibitor 13µM, Vaccinia mCherry inconclusive
COc1ccc(OC)c(/C=N/NC(=O)c2[nH]ncc2Br)c1	none

Screens from PubChem.
